# Columns and labels:
# Assay in all cases: PBM binding z-score (relative to random genomic background probes); higher = stronger binding; sequences stand for … in GC…GCGATTGACAGCGTAGAATGAAGG
# [1] = system: FXR:RXRa (NR concentration 270 nM, RXRa partner concentration 90 nM)
# How it was run: (§1)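 The probes on custom Agilent 4×180K protein-binding microarrays were double-stranded, with 34-nt variable regions bearing direct-repeat seeds, single-nucleotide variants, half-site ablations and random human genomic background sequences. Incubation lasted 1 h with ligand-free nuclear receptor dimers in PBS pH 7.4, 2% milk, 0.02% Triton X-100, 1 mM DTT, 0.2 mg/mL BSA and 0.4 mg/ml salmon testes DNA. Antibodies against each partner (one per run) detected bound dimers, and fluorescence scans were regression-normalized. Binding z-scores take the random background probes as reference.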
# [2] = system: LXRa:RXRa (NR concentration 270 nM, RXRa partner concentration 90 nM)
# How it was run: as §1
# [3] = system: LXRa homodimer (NR concentration 270 nM)
# How it was run: as §1
# [4] = system: LXRb:RXRa (NR concentration 270 nM, RXRa partner concentration 90 nM)
# How it was run: as §1
# [5] = system: LXRb homodimer (NR concentration 270 nM)
# How it was run: as §1
# [6] = system: PPARa:RXRa (NR concentration 270 nM, RXRa partner concentration 90 nM)
# How it was run: as §1
# [7] = system: PPARg:RXRa (NR concentration 180 nM, RXRa partner concentration 90 nM)
# How it was run: as §1
# [8] = system: PPARg:RXRa 270nM:90nM, anti-RXR (NR concentration 270 nM, RXRa partner concentration 90 nM)
# How it was run: as §1
# [9] = system: PPARg:RXRa 30nM:10nM, anti-RXR (NR concentration 30 nM, RXRa partner concentration 10 nM)
# How it was run: as §1
# [10] = system: PPARg:RXRa 90nM:30nM, anti-RXR (NR concentration 90 nM, RXRa partner concentration 30 nM)
# How it was run: as §1
Sequence,PBM binding z-score [1],PBM binding z-score [2],PBM binding z-score [3],PBM binding z-score [4],PBM binding z-score [5],PBM binding z-score [6],PBM binding z-score [7],PBM binding z-score [8],PBM binding z-score [9],PBM binding z-score [10]
AATACAGGGCCATCGTAGGCCAGAGTACGCACAG,0.0639,0.221,-0.132,-0.283,-0.499,0.0726,0.954,-0.0465,-0.14,-0.0369
CCTAGTTGGTCAGGAGGTCATACACCGGATATGA,3.81,3.61,2.79,3.13,0.702,3.89,2.72,3.82,1.58,2.89
ATAGAAAGGTCGTGAGGTGAGTATACAGAAAGGC,4.9,3.76,0.49,3.4,0.703,4.86,4.33,4.37,2.46,3.57
CTACCAAGGTGAACAGGGTCGTTGATTACTATTC,1.07,0.788,-0.0558,1.58,-0.226,2.32,1.23,1.38,0.0525,0.997
CCTACTGGGCCACGATAGGTCATTGATTCAGTGA,0.91,3.95,1.66,1.74,-0.503,2.79,2.44,3.11,0.577,1.86
ACTAGTTGGTCAGCTGAGTTCACACACAATTCGG,1.06,1.59,1.72,1.59,0.275,1.65,0.747,0.792,0.098,0.251
ATCTCTAGGTAAGACTCAGTTCAATGAAGAACGC,0.961,1.03,1.15,1.04,1.18,0.681,0.379,0.658,0.44,0.504
ACTATTAGTTGAGACGAGGGCAACCAATAGGTTG,0.56,0.143,-0.167,0.143,-0.0545,0.282,0.647,0.464,0.235,0.58
CAAATTAGGTCACCGGAAGGTCAAAGTCCGCATG,6.61,6.31,5.39,5.47,1.82,6.44,9.14,7.56,5.87,7.39
AGAATGAGGTTATTAAGATCAGGGAATTGCGGTC,1.82,1.51,0.178,1.26,-0.237,2.39,1.44,1.72,0.425,0.999
GCTGCTAGGTCAGGTTAGTCAGCTAACGGGTACG,1.16,0.852,-0.246,0.282,-0.367,1.51,0.774,1.17,-0.493,0.602
ACAGACAGGTGAGTGAAGGTAACCCAGCTGGACG,0.353,-0.0379,-0.585,-0.271,-0.844,0.275,0.708,0.399,-0.129,0.213
CCTACTGGGCCATCAGGTCGTTGATATCAACGTT,-0.00658,-0.372,-0.231,-0.0218,-0.541,0.992,1.22,2.22,0.274,1.41
CTCGAAAGGTCGGTTGAGGTGAGCATACGGATAA,2.86,1.78,-0.014,1.37,-0.173,2.74,0.697,1.33,0.406,0.609
TGGAGTAGGTTAGTCGGGGCATTCAGCCAACATA,0.43,0.268,0.358,1.05,1.05,1.31,0.778,1.32,0.564,1.22
CCAGACAGGTCAGAAGGTAACTCAGCCTCGATTA,2.82,2.29,0.142,1.7,-0.0467,3.15,1.84,2.26,0.435,1.4
CCTAGCAGGCCAATCTGGGTCTCTCAAGGCTTGA,-0.268,-0.409,-0.738,-0.885,-0.982,0.318,-0.774,-0.468,-1.1,-0.61
TTATATAGGTAAATGCTAGGTGAAAGTCCGATCT,0.733,0.69,0.375,0.64,0.108,2.18,2.61,2.59,1.97,2.34
TCTAGCCGGCCAGAGGGTCACTCAAGAGGTACGG,1.12,0.885,-0.666,1.07,-1.11,2.03,0.575,1.57,1.39,1.44
ATACCAAGGTGATCGTGAGGGCGTTGATACTAAC,0.788,0.233,-0.00704,0.447,-0.219,0.489,0.369,-0.183,-0.112,-0.238
ACAGACAGGTGATGAAGGTAACTCACGCTATCAT,-0.0545,0.135,-0.0211,0.0443,-0.474,0.247,0.81,0.393,0.232,-0.0255
ACTATTAGTTTACTTAGGGCAACCGATACGACGC,0.0954,0.173,0.422,0.0496,0.375,0.0302,0.985,0.261,0.394,0.541
ATATGTAGGTTACATACGGGTCATTCAGGCTATG,2.41,4.56,1.98,2.83,0.718,4.43,6.06,4.92,2.62,4.19
AGTCAAAGTTCATCTAGGTTACGTAAGATATGCT,6.68,6.16,6.06,3.95,2.11,4.96,6.9,6.6,4.02,5.95
TCTAGTAGGTTAGTCGGGGCATTCAGCCAACATA,0.874,0.731,0.367,1.54,0.412,1.9,0.856,2.5,2.88,2.8

Sequence,PBM binding z-score [1],PBM binding z-score [2],PBM binding z-score [3],PBM binding z-score [4],PBM binding z-score [5],PBM binding z-score [6],PBM binding z-score [7],PBM binding z-score [8],PBM binding z-score [9],PBM binding z-score [10]
GCGACTGGGGCATCAGCAGGGTACCATAACTTAA,-0.653,-0.542,-0.531,0.192,-0.913,0.58,0.759,0.382,-0.46,-0.166
CAAACTAGGTCACAGAGGTCTAAGTCCGTGCGTA,4.42,3.56,0.555,2.13,0.273,5.17,8.49,6.93,5.19,6.98
ACAGACAGGTGAGTGAAGGTAAGTCAGCTGGACG,0.17,0.000763,-0.483,-0.528,-0.65,0.236,0.568,-0.129,-0.0839,-0.0489
CCTACTGGGCCACGAAGGGTCATTGATTCAGTGA,2.42,2.97,0.54,2.41,-0.798,3.68,3.11,3.45,1.17,2.58
ATCTTTAGGTAAGACTCAGTTCAGTGAAGAACGC,0.459,0.502,0.392,0.259,0.931,0.478,0.122,0.267,0.146,0.0526
TCAGACAGGTGAAAGTAACTCAGGTACGCAGTCG,0.453,0.738,-0.345,0.85,-0.276,1.32,0.821,2.21,4.08,2.92
CGTACTAGGTCATTGACAGGACAGTGAATAGTAA,4.65,3.15,0.997,2.29,0.27,4.07,6.36,5.47,3.06,4.93
CGTCCAAGGTCATAGGACGTCAGTGAAGACAGAT,7.14,5.2,0.696,3.88,0.284,5.43,4.73,5.14,1.6,3.51
CCTTGCGGGTCACTCCAGGTTATAGCATCGGAGT,4.22,7.4,1.24,4.85,-0.435,4.25,4.41,4.41,1.34,3.35
TCTGCTATGTCAGTTGGTCAGCTAACGAGCTGCC,-0.167,-0.237,-1.15,-0.392,-0.0439,-0.108,-0.623,0.446,0.854,0.78
ACTATTAGTTGAGACGAGGGCCACCGATAGGTTG,-0.105,-0.102,-0.224,-0.593,0.0596,-0.508,0.594,-0.159,0.0911,-0.12
TCTTGTAGATCAACAGGAGGTCAAGAAAGATCGA,2.21,3.53,3.02,3.32,0.366,3.71,1.04,2.25,2.55,2.35
TAGCCTCGGTCATGCGGGCCAGTATAGTGTCGGC,0.522,0.28,-0.0554,-0.734,-0.472,-0.0733,-0.325,-0.494,-0.587,-0.372
AGTCAAAGTTCAGGACGAGGTAACGCAAAGCACG,3.93,3.88,1.08,2.03,0.0872,3.33,4.31,4.9,1.97,3.87
TCTGCTAGGTCAGTTGGTCAGCTAACGAGCTGCC,0.844,0.445,-0.44,0.299,0.673,1.29,0.575,1.83,1.27,1.66
CACACTAGGTCAAGGTCAAAGTCGGTTTGTGCCA,7.12,6.07,5.26,4.87,2.5,5.71,8.74,7.44,5.6,7.61
TCATATAGGTAAATTCTAGGTGAAAGTCCGATCT,1.45,1,0.27,0.797,0.0785,2.29,1.84,3.22,4.21,3.75
GCTACTAGGTCAACTGATGGTCAGCTAAAGCTCG,4.07,3.11,0.488,2.22,0.314,4.47,7.27,6.19,3.31,5.71
CCTACTGGGCCAAGGTAATTGATCAGTCAAAGCA,-0.458,-0.478,-0.526,-0.461,-0.835,0.508,0.767,1.22,0.0282,0.531
TTGCCAAGGTGAGCTGAGGTCGTTGATCCAACTC,1.5,0.918,-0.266,0.415,-1.74,1.46,-0.358,0.302,-0.768,-0.564
TCTTGTAGATCAACAGGAGGTTAAGATAGATCGA,0.606,1.82,0.251,0.87,-0.281,1.34,0.413,1.07,2.4,1.53
TGAATGAGGTTATTAGATCAGGGAACGTTGCAAA,1.98,1.62,0.0291,1.3,0.0407,3.09,2.46,2.61,0.886,1.65
TCTGCTAGGTCAACGATGGTCTGCTAATCTGCTA,2.95,2.1,-0.371,1.35,0.041,2.92,1.92,2.64,1.66,2.11
CTCGAAAGGTCGGTTGAGGTGAGTATACGGATAA,2.05,1.7,-0.0944,1.35,-0.0787,2.63,0.61,1.18,-0.156,0.663
